Experimental data: PubChem BioAssay (NCI)
Several values for one entry are separate records, joined by “and”; a condition that tells them apart may be missing. Identical values can stand only once. The panel holds about 79,000 compounds, 15% with a hit somewhere; the sample as a whole holds those more often. Cut-off read from the data, not from the text of the source: active = growth inhibition above about 70%; inactive = the rest. Where a SMILES comes first, the peptide text is derived from it. The star is where a group is joined. Cbz = O=C(OCc1ccccc1)*

Key:
[1] = NCI Yeast Anticancer Drug Screen. Data for the rad50 strain (AID 155);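 note: 0% = growth of vehicle-only cultures of the same strain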; conditions: S. cerevisiae rad50 strain growth inhibition, stronger effect = higher value; at 50.0 µM unless noted
How it was run: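 Readout: growth inhibition relative to vehicle-treated cultures. Compound exposure was carried out in a genetically defined yeast strain deficient in DNA damage repair.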

[2] = NCI Yeast Anticancer Drug Screen. Data for the mec2-1 strain (AID 157); conditions: S. cerevisiae mec2-1 strain, stronger effect = higher value; at 50.0 µM unless noted
How it was run: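 Compounds were applied to mec2-1 yeast cells. Their growth was then compared with that of vehicle-treated cultures to give growth inhibition.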

[3] = NCI Yeast Anticancer Drug Screen. Data for the sgs1 mgt1 strain (AID 161);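 note: 0% = growth of cultures given vehicle only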; conditions: S. cerevisiae sgs1 mgt1 strain, stronger effect = higher value; at 50.0 µM unless noted
How it was run: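 Growth of a repair-deficient yeast mutant was monitored after compound treatment and expressed as inhibition relative to vehicle-treated cultures.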

[4] = NCI Yeast Anticancer Drug Screen. Data for the cln2 rad14 strain (AID 165);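 note: 0% = growth equal to vehicle treated cultures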; conditions: S. cerevisiae cln2 rad14 strain, stronger effect = higher value; at 50.0 µM unless noted
How it was run: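 Strain: cln2 rad14 yeast, altered in cell cycle control and DNA damage repair. Read-out: growth inhibition vs vehicle.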

[5] = NCI Yeast Anticancer Drug Screen. Data for the bub3 strain (AID 167); conditions: S. cerevisiae bub3 mutant strain, stronger effect = higher value; at 50.0 µM unless noted
How it was run: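 Readout: yeast growth inhibition, expressed relative to vehicle-only wells. The test organism is a mutant strain from a panel with lesions in DNA repair or checkpoint genes.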

[6] = NCI Yeast Anticancer Drug Screen. Data for the mlh1 rad18 strain (AID 175); conditions: S. cerevisiae mlh1 rad18 strain growth inhibition, stronger effect = higher value; at 50.0 µM unless noted
How it was run: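 A repair-deficient yeast strain is exposed to test compound, and growth is scored relative to vehicle-treated controls.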

Measured: growth inhibition

N=C(N)CCNC(=O)C1CCC(N)=N1 (stereo not given)
inactive: [1] -4.85% | [2] -17.8% | [3] -13.9% | [4] 56.4% | [5] -28.1% | [6] -13.6%

C#CCOC(=O)Nc1ccccc1
inactive: [1] 21.6% and 1.85% | [2] 12.7% and -1.2% | [3] -8.7% and -8.65% | [4] -72.2% and -54.2% | [5] -1.1% and -10.6% | [6] 5.55% and -0.8%

C/C(CC(=O)Nc1cc(Cl)c(Cl)cc1Cl)=N\NS(=O)(=O)c1ccc(C)cc1
inactive: [1] -3.05% | [2] -6.8% | [3] 3.35% | [4] -53.9% | [5] -1.2% | [6] 2.75%

COC(=O)C1CCCC1
inactive: [1] 3.75% | [2] -44% | [3] 16.2% | [4] 9.4% | [5] -2.8% | [6] 22.6%

CC(C)(C)NCCS
inactive: [1] -17.1% | [2] -34.9% | [3] -32.4% | [4] 2.95% | [5] -19.9% | [6] -12.8%

Nc1ncnc2c1c(-c1ccc(Cl)cc1)cn2-c1ccc(I)cc1
inactive: [1] 2.45% | [2] 2.45% | [3] -17.2% | [4] -7.4% | [5] -1.1% | [6] 7%

O=C(O)CNC(=O)CNC(=O)CNC(=O)C(CSC(c1ccccc1)(c1ccccc1)c1ccccc1)NC(=O)OCc1ccccc1 (stereo not given)
inactive: [1] 20.4% | [2] 4.5% | [3] -13.7% | [4] 22.1% | [5] 10.7% | [6] 4.9%

Nc1cc(C(=O)O)[nH]c(=O)n1
inactive: [1] -23.7% | [2] -18.4% | [3] -20.2% | [4] -70.2% | [5] -18.9% | [6] -10.3%

O=Cc1c[nH]c2ccc(F)cc12
inactive: [1] 9.85% | [2] -19.4% | [3] 20.6% | [4] 14.3% | [5] 19.9% | [6] 23.4%

CC(C)(CN1CCCCC1)C(=O)CC(SCCN)c1ccc(Cl)cc1 (stereo not given)
inactive: [1] 27.8% | [2] 0.65% | [3] 47.3% | [4] 31.2% | [5] 46.9% | [6] 23.8%

O=C(/C=C/c1ccc(O)c(O)c1)OC1CC(O)(C(=O)O)CC(O)C1O (stereo not given) (tested in a mixture with another compound)
inactive: [1] -26.6% | [2] -13.9% | [3] -9.35% | [4] -17.1% | [5] 4% | [6] -12.3%

O=C1OCCOCCOCCOCCOCCOC(=O)c2cccc1n2
inactive: [1] 18.1% | [2] 12.2% | [3] 20.4% | [4] 18.1% | [5] 12.5% | [6] 16.1%

COc1ccc2nc3cc([N+](=O)[O-])ccc3c(NCCCN(C)C)c2c1
inactive: [1] 7.05% | [2] -1.9% | [3] 45.4% | [4] 20.9% | [5] 8.25% | [6] 5.4%

C=CCOC(=O)c1ccccc1
inactive: [1] 11.3% | [2] 6.5% | [3] 2.55% | [4] 11.4% | [5] -9.55% | [6] -16.6%

CC(C)(C)NNC(=O)CCn1[nH]c(=O)c(Cl)c(Cl)c1=O
inactive: [1] -0.8% | [2] -5.25% | [3] -18.9% | [4] -2.25% | [5] -16% | [6] -12.3%

CC(C)(C(N)C(=O)O)C(N)C(=O)O (stereo not given)
inactive: [1] 16.4% | [2] 4.8% | [3] -17.4% | [4] -11.9% | [5] -3.55% | [6] -8.8%

CC(Oc1ccc(OCC2CCCCC2)cc1)C(=O)N(CCO)CCO (stereo not given)
inactive: [1] 21.2% | [2] -19.9% | [3] 25.6% | [4] 11.9% | [5] -43.4% | [6] 6.65%

O=C1CCC(=O)N1CNc1cccc(NCN2C(=O)CCC2=O)c1
inactive: [1] -5.35% | [2] -30.9% | [3] 11.9% | [4] 10.5% | [5] 3.9% | [6] -4.6%

O=C(c1ccccc1)c1ccc(O)cc1
inactive: [1] 3.5% | [2] 3.05% | [3] 21.4% | [4] 13.9% | [5] -1.75% | [6] 24.9%

CCCCCCOS(=O)(=O)c1ccc(C)cc1
inactive: [1] 23.1% | [2] -9.95% | [3] -2.1% | [4] 16.6% | [5] 6.7% | [6] 22.4%

CCN(CC)c1ccc(/C=N/Nc2cc(C)nc3ccc(C4CCCCC4)cc23)cc1
inactive: [1] 25.8% | [2] 4.3% | [3] 21.1% | [4] 3.15% | [5] -2.35% | [6] 44.9%

CCC(CC)C(=O)OC1CCCCC1
inactive: [1] 9.9% | [2] 5.25% | [3] 13.8% | [4] -7.8% | [5] 4.8% | [6] 5.35%

COC(=O)CSc1cc(Cl)c(C)cc1S(=O)(=O)Nc1n[nH]c(N)n1
inactive: [1] -14.2% | [2] -7.5% | [3] -11% | [4] -6.65% | [5] -9.75% | [6] 10.2%

O=c1[nH]c(=O)n(C2OC(CO)C(O)C2O)c2ccccc12 (stereo not given)
inactive: [1] 8.3% | [2] -6.4% | [3] -8% | [4] -2% | [5] -5.45% | [6] 3.8%

Cc1c(Cl)cccc1NC(=O)C(=O)c1c(O)c2ccc(O)cc2oc1=O
inactive: [1] 4.8% | [2] 1.25% | [3] -19.1% | [4] 3.45% | [5] -15.6% | [6] 5.35%

Cc1ccc(O)cc1N(C)C
inactive: [1] -18.4% | [2] -3.95% | [3] -12.7% | [4] -35% | [5] -6.25% | [6] -3.65%

COC(=O)[C@H](Cc1c[nH]c2ccccc12)NC(=O)OCC1OC(n2cc(C)c(=O)[nH]c2=O)CC1N=[N+]=[N-] (stereo not given in full)
inactive: [1] -0.35% | [2] -20.4% | [3] -3.5% | [4] 9.3% | [5] -13.6% | [6] -79.5%

COC(=O)C1NC(=O)C(N2C(=O)c3ccccc3C2=O)=CSC1(C)C (stereo not given)
inactive: [1] -15.8% | [2] -3.05% | [3] 1.15% | [4] -11.6% | [5] -48% | [6] -7.2%

Nc1nnc2nc(CC(=O)c3cccc([N+](=O)[O-])c3)/c(=C/C(=O)c3cccc([N+](=O)[O-])c3)n12
inactive: [1] 33.5% | [2] 18.7% | [3] 12.2% | [4] 7.45% | [5] -4.8% | [6] 22.8%

CN(C)/N=C/C=C1\N=C(c2ccccc2)OC1=O
inactive: [1] 5.75% | [2] -10.6% | [3] -17.9% | [4] -45.7% | [5] -0.75% | [6] -10.9%

O=C(N[C@@H](CSSC[C@H](NC(=O)OCc1ccccc1)C(=O)O)C(=O)O)OCc1ccccc1
inactive: [1] 15.6% | [2] 0.85% | [3] 9.2% | [4] -3.65% | [5] 2.7% | [6] 2.55%

Cc1noc(NC(=O)Nc2ccccc2F)c1C#N
inactive: [1] -24.3% | [2] -10.4% | [3] -33.1% | [4] 26.9% | [5] -15.9% | [6] -2.25%

COC(=O)CCC1(C)C2CCC1(C)/C(=N/O)C2 (stereo not given)
inactive: [1] -10.2% | [2] 3.15% | [3] 2.35% | [4] 0.45% | [5] -21.1% | [6] 6.7%

Nc1ccccc1SC1CC(=O)N(c2ccc3c(c2)OCO3)C1=O (stereo not given)
inactive: [1] 6.55% | [2] 8.85% | [3] 20.4% | [4] 16.4% | [5] 8.35% | [6] 16.3%

Cc1ccc(N2C(=O)C3CSCN3C2=O)cc1 (stereo not given)
inactive: [1] 31.2% | [2] 19.8% | [3] 6.85% | [4] 4.9% | [5] 9% | [6] 6.25%

CC(C)NC(=O)OCc1c(COC(=O)NC(C)C)c2n(c1Br)CCC2
inactive: [1] 32.8% | [2] 26.1% | [3] -9.6% | [4] 16.9% | [5] 0.2% | [6] -51.4%

Nc1nnc2nc(C(C(=O)c3ccc(F)cc3)c3nc4nnc(N)n4[nH]c3=O)c(=O)[nH]n12
inactive: [1] 15.1% | [2] 4.15% | [3] -10.2% | [4] 8.45% | [5] 0.2% | [6] 18.8%

NC(=O)C(Cc1ccccc1)NC(=O)C(Cc1ccccc1)NC(=O)C(Cc1ccccc1)NC(=O)OCc1ccccc1 (stereo not drawn) (Cbz-Phe-Phe-Phe-NH2; configuration not given here)
inactive: [1] 25.6% | [2] 7.8% | [3] 17.6% | [4] -12% | [5] -5.2% | [6] 21.9%

Cc1cc(C)nc(/N=C(/N)Nc2ccc(S(=O)(=O)NC(=O)Nc3ccccc3)cc2)n1
inactive: [1] 21.5% | [2] 2.55% | [3] 5.8% | [4] 1.8% | [5] 0% | [6] -4.2%

COC(=O)c1cc(Br)cc(Br)c1N
inactive: [1] 26.1% | [2] -12.9% | [3] 0.3% | [4] -35.1% | [5] 3.6% | [6] 32.4%
